Measured values: PubChem BioAssay AID1578 (Sanford-Burnham Center for Chemical Genomics, 2009)
Out of some 290,000 compounds screened, about 3,000 (1%) were called active. Cut-off read from the data, not from the text of the source: active = inhibition mostly above about 36% (no sharp cut-off); inactive = mostly below about 34%. For the sample, actives were picked, then their nearest neighbours and some compounds at random.

Assay: NOD1 signaling inhibitors, primary screen, cell-based, luminescence, uHTS (AID 1578);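 note: HEK-293T reporter cells stimulated with the NOD1 agonist gamma-tri-DAP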
Conditions: NOD1-driven NF-kB luciferase reporter cells, at 4 µM, hits give high values

inhibition, inactive:
Cc1cc(Br)c(NC(=O)CCl)c(Br)c1 42.9%, CCn1cc(Br)c(C(=O)Nc2sc3c(c2C(N)=O)CCCC3)n1 -18.1%, C=CCn1cc(C(C)=O)c(=O)[nH]c1=O -20.3%, Cc1ccc(C(=O)N2CCc3ccccc32)o1 -15.8%, O=C(N/N=C/c1ccc(OC(F)F)cc1)c1ccc(CSc2nc3ccccc3[nH]2)cc1 -27.9%, CC(=O)N1N=C(N)SC1c1cccc([N+](=O)[O-])c1 (stereo not given) -38.8%, COc1cccc(OCC(O)CNC(C)c2ccccc2)c1 (stereo not given) -39.9%, CCCOc1cccc(C2C(C(=O)c3ccco3)=C(O)C(=O)N2c2nnc(C)s2)c1 (stereo not given) -7.8%, CCN1CCN(CCCNC(=O)C2c3ccccc3C(=O)N(C)C2c2ccc(OC)cc2)CC1 (stereo not given) -21.6%, COc1ccccc1CNC(=O)COC(=O)CNS(=O)(=O)c1ccc(C)cc1 -3%, S=C(Nc1ccccc1)N1CCOCCOCCN(C(=S)Nc2ccccc2)CCOCCOCC1 -11%, O=C(NNC1=Nc2ccccc2SC1)c1ccccc1F 1.9%, CN1CCN(CCCNC(=O)Cn2nc(-c3ccccc3)ccc2=O)CC1 -20.1%, O=C(O)CNC(=O)CCN1C(=O)c2ccccc2C1=O -13.4%, CCCn1c2ccccc2c2cnn(CC(=O)NC3CCCCC3)c(=O)c21 -26.9%, Cc1nn(-c2ccccc2)nc1C(=O)NNC(=O)c1ccc(C(F)(F)F)cc1 -5.6%, CCC(=O)Nc1sc2c(c1C(=O)N(C)C)CCCCC2 -18.5%, O=C(Nc1ccccc1)c1cc2ccc3ccccc3c2s1 -10.5%, Cc1oc(-c2ccc(Cl)cc2)nc1CN1CCC(C(=O)NCCCN2CCCC2=O)CC1 17.3%, CC(C)Cc1ccc(C(C)C(N)=NCCc2ccccc2)cc1 (stereo not given) -10.4%, CSCC[C@H](N)C(=O)NCC1CCC(C(=O)Nc2ccc3c(c2)OCO3)CC1 (stereo not given in full) -1.6%, CS(=O)(=O)N1CCN(c2ccccc2NC(=O)c2cc(Br)ccc2Cl)CC1 -10.8%, NC(=O)c1ccc(-c2ncc(-c3ccccc3)o2)cc1 14.6%, CCOC(=O)N1CCN(C(=O)CN(C2CCCCC2)S(=O)(=O)c2c(C)cc(C)cc2C)CC1 -2.2%, O=C(Nc1ccc(Cn2cccn2)cc1)c1ccc(COc2ccccc2Br)cc1 60.2%, CC(C)N(CCCNC(=O)c1ccc(CS(=O)(=O)c2c(Cl)cccc2Cl)o1)Cc1ccccc1 -4.4%, O=C(Nc1ccccn1)c1ccc2ccccc2c1O -61.1%, C=CCN(C(=O)CSc1nc2[nH]ncc2c(=O)n1-c1ccccc1OC)c1ccccc1 -29%, OC(CNCC1COc2ccccc2O1)COc1ccc(Cl)cc1 (stereo not given) -12.2%, CCOC(=O)N1CCN(C(=O)c2ccc3c(c2)N(Cc2ccc(C)cc2)CCS3)CC1 45.5%, COc1ccccc1NC(=O)/C=C/c1ccc(OC)c(S(=O)(=O)N2CCOCC2)c1 -9.3%, COc1ccc(-c2nc(CSCC(=O)NC3CCN(Cc4ccccc4)CC3)c(C)o2)cc1OC -11.6%, COc1ccc(OCc2cccc(C(=O)NN)c2)cc1 38.9%, CC(=O)N1c2ccc(S(=O)(=O)N3CCC(C(=O)Nc4cccc(C)c4)CC3)cc2CC1C (stereo not given) -24.4%, CC(C)CCNC(=O)c1ccc2c(SCC(=O)O)c3c(nc2c1)CCCC3 -29.5%, Cc1cc(C)nc(NS(=O)(=O)c2ccc(NC(=O)c3ccc4c(c3)OCCO4)cc2)n1 -42.8%, CCOc1ccc(C(=O)Nc2nnc(S(=O)(=O)Nc3ccccc3C)s2)cc1 -17.1%, Cc1nc2ccc3[nH]snc3c2n1 20.2%, O=C(Nc1ccccc1)c1cn2ccccc2n1 1.1%, Cc1ccsc1C(=O)OCc1csc(-c2ccccc2)n1 -65.5%, COc1ccc(/C(O)=C/c2nc3ccccc3n(-c3ccccc3)c2=O)cc1 -72.6%, O=c1ccc(Cc2ccc(Cl)cc2)n[nH]1 -29.8%, CCCc1cc(=O)[nH]c(SCC(=O)NCCC2=CCCCC2)n1 -16.8%

inhibition, active:
CC(=O)c1c(CC(=O)O)[nH]n(-c2nc3ccccc3s2)c1=O 79.8%, CNC(=O)c1c(NC(=O)c2cccc(C)c2)sc2c1CCC2 109%, CN(C)CCC(=O)c1ccc2c(c1)OCO2 59.1%, N#Cc1ccccc1NC(=O)c1ccc2c(Cl)c3c(nc2c1)CCCC3 66.5%, Cc1cccc(OCC(=O)NNC(=O)CSc2ncc(C#N)c(N)n2)c1 98.2%, CCOc1cccc(-c2nnc3sc(C4CCCCC4)nn23)c1 66.8%, C=C(C(=O)c1ccccc1)C(C)C(=C)C(=O)c1ccccc1 99%
